Key:
Test in all cases: DAPPL (digital affinity profiling via proximity ligation, sequencing); 10 mM Tris-HCl pH 7.5, 50 mM NaCl, 1 mM DTT, 4% glycerol, room temperature, 30 min; GST-TFs on glutathione beads, 16-mer random dsDNA library, 0.1% formaldehyde crosslink after washing; high values mean tight binding
Conditions in all cases: protein: recombinant; tags: N-terminal GST; dsDNA, one strand shown
[1] = target: T1, ELK1 (Homo sapiens, UniProt P19419 1-428)
T1 sequence: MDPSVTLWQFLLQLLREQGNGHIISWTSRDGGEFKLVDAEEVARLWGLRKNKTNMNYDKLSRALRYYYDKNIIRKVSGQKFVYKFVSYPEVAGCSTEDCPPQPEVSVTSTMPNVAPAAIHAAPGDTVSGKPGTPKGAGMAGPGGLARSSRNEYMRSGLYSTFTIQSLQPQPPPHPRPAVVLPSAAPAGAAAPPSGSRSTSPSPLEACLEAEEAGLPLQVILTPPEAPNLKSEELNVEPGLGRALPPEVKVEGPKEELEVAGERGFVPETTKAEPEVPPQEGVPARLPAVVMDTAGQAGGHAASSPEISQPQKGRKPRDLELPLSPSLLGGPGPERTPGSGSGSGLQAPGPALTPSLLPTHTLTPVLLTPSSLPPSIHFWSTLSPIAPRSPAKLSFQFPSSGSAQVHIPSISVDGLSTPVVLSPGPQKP
Method in brief: (§1)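 A tag-only sample was pooled with DNA-barcoded human transcription factors that had been expressed in yeast as GST fusions and captured on glutathione beads. The pools were incubated for 30 min at room temperature with 200 nmole of a random double-stranded 16-mer DNA library in Tris/NaCl/DTT/glycerol buffer, then washed, crosslinked with 0.1% formaldehyde, proximity-ligated (BsaI/T4 ligase, 1 h, 37 °C), PCR-amplified and sequenced on an Illumina NextSeq500. Binding signal is each hexamer's read frequency for a factor divided by its frequency for the tag-only sample.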

[2] = target: T2, ERG (Homo sapiens, UniProt P11308 1-479)
T2 sequence: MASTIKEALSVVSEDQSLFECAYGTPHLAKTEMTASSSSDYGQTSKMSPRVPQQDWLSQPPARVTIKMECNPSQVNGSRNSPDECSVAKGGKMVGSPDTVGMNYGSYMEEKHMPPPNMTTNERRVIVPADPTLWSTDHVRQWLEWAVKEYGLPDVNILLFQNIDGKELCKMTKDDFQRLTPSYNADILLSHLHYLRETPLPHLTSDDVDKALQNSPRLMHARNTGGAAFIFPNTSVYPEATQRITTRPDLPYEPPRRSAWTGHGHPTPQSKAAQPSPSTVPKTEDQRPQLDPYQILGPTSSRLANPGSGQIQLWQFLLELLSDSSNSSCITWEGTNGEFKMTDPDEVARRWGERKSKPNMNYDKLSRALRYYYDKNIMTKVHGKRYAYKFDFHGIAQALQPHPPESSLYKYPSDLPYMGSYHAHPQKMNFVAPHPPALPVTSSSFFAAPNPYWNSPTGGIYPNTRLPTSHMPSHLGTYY
Method in brief: as §1

[3] = target: T3, ELK4 (Homo sapiens, UniProt P28324-2 1-405)
T3 sequence: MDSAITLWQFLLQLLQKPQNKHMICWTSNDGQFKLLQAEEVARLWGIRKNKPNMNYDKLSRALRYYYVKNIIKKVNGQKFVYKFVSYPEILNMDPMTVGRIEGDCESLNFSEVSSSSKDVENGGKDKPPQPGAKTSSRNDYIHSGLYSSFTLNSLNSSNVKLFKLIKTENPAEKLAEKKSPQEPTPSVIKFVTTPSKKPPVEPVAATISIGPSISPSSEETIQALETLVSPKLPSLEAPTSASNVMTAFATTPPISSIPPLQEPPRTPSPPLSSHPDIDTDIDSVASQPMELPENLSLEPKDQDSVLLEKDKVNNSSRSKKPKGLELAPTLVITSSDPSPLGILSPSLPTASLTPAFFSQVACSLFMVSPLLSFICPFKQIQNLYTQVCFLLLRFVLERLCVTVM
Method in brief: as §1

[4] = target: T4, ELF3 (Homo sapiens, UniProt P78545 1-371)
T4 sequence: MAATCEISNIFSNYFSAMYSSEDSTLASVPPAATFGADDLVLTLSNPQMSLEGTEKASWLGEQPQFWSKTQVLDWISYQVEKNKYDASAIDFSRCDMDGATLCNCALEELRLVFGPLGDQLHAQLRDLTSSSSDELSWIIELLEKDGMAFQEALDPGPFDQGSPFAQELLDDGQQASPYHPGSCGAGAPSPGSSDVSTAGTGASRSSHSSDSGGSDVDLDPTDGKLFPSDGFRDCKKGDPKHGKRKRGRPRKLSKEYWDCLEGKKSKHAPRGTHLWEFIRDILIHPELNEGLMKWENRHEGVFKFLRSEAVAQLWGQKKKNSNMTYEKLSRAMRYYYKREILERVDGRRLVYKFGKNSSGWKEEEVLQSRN
Method in brief: as §1

[5] = target: CRX (Homo sapiens, UniProt O43186 1-299)
CRX, sequence (O43186 whole entry): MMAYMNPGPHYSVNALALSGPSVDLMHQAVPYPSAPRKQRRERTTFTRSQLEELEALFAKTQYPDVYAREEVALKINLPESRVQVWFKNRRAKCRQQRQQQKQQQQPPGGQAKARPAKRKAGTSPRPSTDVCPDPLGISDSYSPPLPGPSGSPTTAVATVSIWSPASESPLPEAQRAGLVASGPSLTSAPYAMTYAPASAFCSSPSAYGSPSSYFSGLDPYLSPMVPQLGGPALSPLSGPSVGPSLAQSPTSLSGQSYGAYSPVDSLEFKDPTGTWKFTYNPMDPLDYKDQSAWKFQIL
Method in brief: as §1

[6] = target: ETV1 (Homo sapiens, UniProt P50549 1-477)
ETV1, sequence (P50549 whole entry): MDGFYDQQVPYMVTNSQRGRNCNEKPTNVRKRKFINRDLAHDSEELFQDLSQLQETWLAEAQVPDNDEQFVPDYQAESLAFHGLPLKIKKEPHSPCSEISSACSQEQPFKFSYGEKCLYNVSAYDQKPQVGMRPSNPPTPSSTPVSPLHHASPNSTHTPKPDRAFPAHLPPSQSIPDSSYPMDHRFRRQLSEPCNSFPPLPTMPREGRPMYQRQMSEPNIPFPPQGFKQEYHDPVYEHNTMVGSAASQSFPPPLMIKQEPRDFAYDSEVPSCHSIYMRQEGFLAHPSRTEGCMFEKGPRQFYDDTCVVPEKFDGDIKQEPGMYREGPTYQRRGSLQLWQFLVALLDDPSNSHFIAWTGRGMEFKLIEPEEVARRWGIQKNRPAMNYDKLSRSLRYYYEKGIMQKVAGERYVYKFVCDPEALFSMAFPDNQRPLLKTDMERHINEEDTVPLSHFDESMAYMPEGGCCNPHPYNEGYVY
Method in brief: as §1

[7] = target: T5, ERF (Homo sapiens, UniProt P50548 1-548)
T5 sequence: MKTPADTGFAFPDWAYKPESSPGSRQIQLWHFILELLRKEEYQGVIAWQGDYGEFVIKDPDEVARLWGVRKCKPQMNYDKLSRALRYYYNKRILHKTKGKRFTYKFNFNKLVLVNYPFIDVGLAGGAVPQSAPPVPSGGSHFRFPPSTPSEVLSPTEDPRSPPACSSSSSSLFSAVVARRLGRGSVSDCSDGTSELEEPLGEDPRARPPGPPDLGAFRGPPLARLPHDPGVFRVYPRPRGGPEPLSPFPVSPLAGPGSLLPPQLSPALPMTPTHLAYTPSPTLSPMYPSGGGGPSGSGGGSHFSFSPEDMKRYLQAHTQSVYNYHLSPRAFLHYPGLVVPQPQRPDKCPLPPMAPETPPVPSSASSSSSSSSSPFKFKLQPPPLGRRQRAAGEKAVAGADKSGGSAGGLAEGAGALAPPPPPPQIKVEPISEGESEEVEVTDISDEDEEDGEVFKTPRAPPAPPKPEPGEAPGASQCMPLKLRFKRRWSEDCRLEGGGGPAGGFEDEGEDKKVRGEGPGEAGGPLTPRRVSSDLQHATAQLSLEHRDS
Method in brief: as §1

[8] = target: T6, SPDEF (Homo sapiens, UniProt O95238 1-335)
T6 sequence: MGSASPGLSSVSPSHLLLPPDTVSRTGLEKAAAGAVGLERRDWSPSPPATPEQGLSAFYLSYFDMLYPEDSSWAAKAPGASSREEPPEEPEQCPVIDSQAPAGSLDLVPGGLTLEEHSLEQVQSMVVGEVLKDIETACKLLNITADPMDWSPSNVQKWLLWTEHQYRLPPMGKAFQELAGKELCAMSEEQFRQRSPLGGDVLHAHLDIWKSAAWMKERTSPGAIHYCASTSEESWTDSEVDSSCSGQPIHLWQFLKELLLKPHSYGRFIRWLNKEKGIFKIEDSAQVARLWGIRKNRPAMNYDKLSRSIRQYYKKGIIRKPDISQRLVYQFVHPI
Method in brief: as §1

[9] = target: T7, ETV3 (Homo sapiens, UniProt P41162-2 1-143)
T7 sequence: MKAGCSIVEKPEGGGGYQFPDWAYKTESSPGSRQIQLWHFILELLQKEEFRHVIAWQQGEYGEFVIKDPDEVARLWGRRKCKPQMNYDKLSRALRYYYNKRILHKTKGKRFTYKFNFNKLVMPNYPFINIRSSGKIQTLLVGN
Method in brief: as §1

[10] = target: ELF1 (Homo sapiens, UniProt P32519 1-619)
ELF1, sequence (P32519 whole entry): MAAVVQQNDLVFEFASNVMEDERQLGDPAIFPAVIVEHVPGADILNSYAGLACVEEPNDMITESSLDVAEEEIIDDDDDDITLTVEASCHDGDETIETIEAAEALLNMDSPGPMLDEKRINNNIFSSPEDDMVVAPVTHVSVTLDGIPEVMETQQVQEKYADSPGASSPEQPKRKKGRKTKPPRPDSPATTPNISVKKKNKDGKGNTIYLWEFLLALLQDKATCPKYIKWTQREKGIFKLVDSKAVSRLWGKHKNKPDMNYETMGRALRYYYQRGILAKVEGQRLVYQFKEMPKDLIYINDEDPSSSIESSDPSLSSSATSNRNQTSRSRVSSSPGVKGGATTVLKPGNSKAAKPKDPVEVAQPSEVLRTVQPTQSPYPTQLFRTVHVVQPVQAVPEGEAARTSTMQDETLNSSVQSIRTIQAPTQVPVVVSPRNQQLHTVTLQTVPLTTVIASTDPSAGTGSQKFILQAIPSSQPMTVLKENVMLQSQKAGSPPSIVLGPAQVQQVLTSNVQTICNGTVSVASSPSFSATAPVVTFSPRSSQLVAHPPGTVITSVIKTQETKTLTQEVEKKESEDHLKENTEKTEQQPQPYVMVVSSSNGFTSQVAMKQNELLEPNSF
Method in brief: as §1

[11] = target: ELF4 (Homo sapiens, UniProt Q99607 1-663)
ELF4, sequence (Q99607 whole entry): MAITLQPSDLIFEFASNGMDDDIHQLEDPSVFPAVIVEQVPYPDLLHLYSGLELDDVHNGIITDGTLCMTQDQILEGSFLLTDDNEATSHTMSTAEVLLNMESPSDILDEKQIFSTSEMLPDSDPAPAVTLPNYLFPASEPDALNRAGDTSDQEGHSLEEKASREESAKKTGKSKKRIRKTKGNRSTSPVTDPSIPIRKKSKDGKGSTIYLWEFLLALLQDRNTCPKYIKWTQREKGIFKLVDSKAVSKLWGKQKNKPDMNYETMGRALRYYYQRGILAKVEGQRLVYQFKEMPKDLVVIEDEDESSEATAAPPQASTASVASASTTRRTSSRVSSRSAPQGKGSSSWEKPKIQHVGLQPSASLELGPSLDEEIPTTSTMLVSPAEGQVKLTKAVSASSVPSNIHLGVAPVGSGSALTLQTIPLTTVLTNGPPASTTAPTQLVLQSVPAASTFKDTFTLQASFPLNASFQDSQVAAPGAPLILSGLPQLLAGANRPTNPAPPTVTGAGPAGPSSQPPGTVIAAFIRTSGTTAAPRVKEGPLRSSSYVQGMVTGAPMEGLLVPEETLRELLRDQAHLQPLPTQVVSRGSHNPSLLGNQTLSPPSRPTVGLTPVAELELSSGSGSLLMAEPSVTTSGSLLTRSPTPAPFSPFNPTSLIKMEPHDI
Method in brief: as §1

[12] = target: T8, ELK3 (Homo sapiens, UniProt P41970 1-407)
T8 sequence: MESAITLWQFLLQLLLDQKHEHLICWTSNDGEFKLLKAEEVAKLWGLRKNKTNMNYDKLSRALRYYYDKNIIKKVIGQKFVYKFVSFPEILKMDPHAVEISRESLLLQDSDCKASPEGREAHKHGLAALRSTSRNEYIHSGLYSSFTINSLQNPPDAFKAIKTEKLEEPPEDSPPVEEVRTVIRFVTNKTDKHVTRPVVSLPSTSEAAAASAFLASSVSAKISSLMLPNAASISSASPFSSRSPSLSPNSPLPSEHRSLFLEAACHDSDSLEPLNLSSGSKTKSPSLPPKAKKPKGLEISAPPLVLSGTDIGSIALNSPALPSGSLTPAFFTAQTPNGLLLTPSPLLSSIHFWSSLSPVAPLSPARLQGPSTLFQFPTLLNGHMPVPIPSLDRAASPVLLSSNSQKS
Method in brief: as §1

[13] = target: T9, ETV2 (Homo sapiens, UniProt O00321 1-342)
T9 sequence: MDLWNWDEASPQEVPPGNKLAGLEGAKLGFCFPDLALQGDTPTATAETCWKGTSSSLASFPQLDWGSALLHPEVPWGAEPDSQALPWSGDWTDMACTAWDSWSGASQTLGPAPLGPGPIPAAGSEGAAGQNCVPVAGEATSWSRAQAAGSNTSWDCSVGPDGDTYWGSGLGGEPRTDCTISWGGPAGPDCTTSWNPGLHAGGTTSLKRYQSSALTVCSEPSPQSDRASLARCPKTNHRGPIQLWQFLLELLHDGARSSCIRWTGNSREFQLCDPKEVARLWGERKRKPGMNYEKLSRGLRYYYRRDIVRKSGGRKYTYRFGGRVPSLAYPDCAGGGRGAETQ
Method in brief: as §1

| Sequence | binding signal [1] | binding signal [2] | binding signal [3] | binding signal [4] | binding signal [5] | binding signal [6] | binding signal [7] | binding signal [8] | binding signal [9] | binding signal [10] | binding signal [11] | binding signal [12] | binding signal [13] |
| --- | --- | --- | --- | --- | --- | --- | --- | --- | --- | --- | --- | --- | --- |
| TTGAAG | 1.06 fold enrichment (6-mer frequency, TF over GST control) | 1.02 fold enrichment (6-mer frequency, TF over GST control) | 1.09 fold enrichment (6-mer frequency, TF over GST control) | 1.07 fold enrichment (6-mer frequency, TF over GST control) | 1.03 fold enrichment (6-mer frequency, TF over GST control) | 1.01 fold enrichment (6-mer frequency, TF over GST control) | 1.01 fold enrichment (6-mer frequency, TF over GST control) | 1.03 fold enrichment (6-mer frequency, TF over GST control) | 1.02 fold enrichment (6-mer frequency, TF over GST control) |  |  |  |  |
| GCCAAC |  |  |  |  |  |  | 1.03 fold enrichment (6-mer frequency, TF over GST control) |  |  | 1.01 fold enrichment (6-mer frequency, TF over GST control) | 1.04 fold enrichment (6-mer frequency, TF over GST control) |  |  |
| GTGTTA | 1.02 fold enrichment (6-mer frequency, TF over GST control) | 1.01 fold enrichment (6-mer frequency, TF over GST control) | 1.04 fold enrichment (6-mer frequency, TF over GST control) | 1.15 fold enrichment (6-mer frequency, TF over GST control) | 1.11 fold enrichment (6-mer frequency, TF over GST control) |  | 1.06 fold enrichment (6-mer frequency, TF over GST control) |  |  |  |  | 1.02 fold enrichment (6-mer frequency, TF over GST control) | 1.01 fold enrichment (6-mer frequency, TF over GST control) |
